Reference: PubChem BioAssay
The source made the active and inactive calls.

Columns and labels:
[1] = small molecules captured by biotinylated probe aFSTL3 – biochemical, small-molecule microarray, fluorescence 635/667, stem cell growth factor project, primary screen (AID 1064); settings: higher = more signal;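 also: measures binding of the biotinylated anti-FSTL3 antibody to printed compounds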
[2] = binders from COS7 lysate, DM2A8 probe, primary screen, torsin A project, cell lysate, small-molecule microarray, fluorescence 635/667 (AID 1065); settings: higher = more signal, COS7 lysate expressing mutant human TOR1A
[3] = small molecules captured by biotinylated probe aFGF2 – biochemical, small-molecule microarray, fluorescence 635/667, stem cell growth factor project, primary screen (AID 1067); settings: higher = more signal;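 also: measures binding of biotinylated aFGF2 protein to printed compounds on slides; z-score merges feature fluorescence and signal-to-noise across triplicate slides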
[4] = small molecules captured by biotinylated probe aFGF10 – biochemical, small-molecule microarray, fluorescence 635/667, stem cell growth factor project, primary screen (AID 1071); settings: higher = more signal;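 also: score merges 667 nm spot intensity and signal to noise from triplicate slides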
[5] = target: Neurogenic locus notch homolog protein 2 (Homo sapiens) (UniProt Q04721); assay: small molecules binding Notch2 protein – biochemical, small-molecule microarray, 635 nm fluorescence, stem cell growth factors, primary screen (AID 1073); settings: higher = more signal
[6] = target: Pro-neuregulin-1, membrane-bound isoform (Homo sapiens) (UniProt Q02297); assay: small molecules binding neuregulin-1 protein – biochemical, small-molecule microarray, fluorescence 635/667, psychiatric disease protein project, primary screen (AID 1075); settings: NRG1 binding, 635 nm fluorescence, higher = more signal;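 also: score combines 667 nm spot fluorescence with signal to noise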
Sequence of Pro-neuregulin-1, membrane-bound isoform (Homo sapiens) (Q02297 whole entry, looked up, the tested form may be a part, canonical isoform): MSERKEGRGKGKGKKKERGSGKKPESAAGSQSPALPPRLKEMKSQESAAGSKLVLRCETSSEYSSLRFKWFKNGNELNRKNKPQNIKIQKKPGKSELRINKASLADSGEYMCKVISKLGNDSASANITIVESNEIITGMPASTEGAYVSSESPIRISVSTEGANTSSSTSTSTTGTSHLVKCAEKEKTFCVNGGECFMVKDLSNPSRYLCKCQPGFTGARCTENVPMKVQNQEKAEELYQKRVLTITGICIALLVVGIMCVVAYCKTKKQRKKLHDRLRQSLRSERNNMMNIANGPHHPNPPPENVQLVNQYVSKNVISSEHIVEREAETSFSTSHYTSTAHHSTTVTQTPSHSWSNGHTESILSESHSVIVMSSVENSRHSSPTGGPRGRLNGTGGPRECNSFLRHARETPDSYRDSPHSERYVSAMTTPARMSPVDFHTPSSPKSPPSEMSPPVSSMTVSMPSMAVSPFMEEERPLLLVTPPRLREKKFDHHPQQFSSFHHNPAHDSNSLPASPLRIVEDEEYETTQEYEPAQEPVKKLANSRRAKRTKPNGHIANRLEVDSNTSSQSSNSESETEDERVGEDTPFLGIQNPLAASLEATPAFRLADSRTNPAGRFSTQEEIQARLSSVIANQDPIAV

[7] = system: Neuregulin-1 EGF-like domain; assay: small molecules binding NRG1 EGF domain – biochemical, small-molecule microarray, 635 nm fluorescence, primary screen (AID 1081); settings: higher = more signal;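 also: binding of the protein to compounds printed on small-molecule microarray slides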
[8] = FRG1 expression reporter modulators in myotubes – cell-based, C2C12 myotubes, firefly/Renilla luciferase, luminescence, FRG1 inhibition for FSHD, primary screen (AID 1084); settings: FRG1 promoter luciferase, higher = more signal, called active from +8 up or from −8 down
[9] = small molecules captured by biotinylated probe aFST – biochemical, small-molecule microarray, fluorescence 635/667, stem cell growth factor project, primary screen (AID 1086); settings: higher = more signal;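 also: score merges 667 nm fluorescence with signal-to-noise of each printed compound spot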
[10] = binders of probe aHhip on microarray, primary screen, stem cell growth factor project, biochemical, small-molecule microarray, fluorescence 635/667 (AID 1087); settings: higher = more signal;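 also: score merges spot fluorescence at 667nm with spot signal to noise ratio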
[11] = system: PRMT1 (protein arginine N-methyltransferase 1); assay: small molecules binding arginine methyltransferase PRMT1 – biochemical, small-molecule microarray, 635 nm fluorescence, primary screen (AID 1088); settings: higher = more signal;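 also: binding of Prmt1 protein to compounds spotted on small-molecule microarray slides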
[12] = growth effects on S. cerevisiae YJM789 – YJM789 clinical isolate, OD600, 24 h, basal, primary screen (AID 1089); settings: higher = more signal, called active from +8 up or from −8 down;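 also: growth of clinical yeast isolate S. cerevisiae YJM 789 seeded 1000 cells per well; test concentration not given here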
[13] = S. pombe growth modifiers, basal conditions – strain 972, OD600, 24 h, no modulator, primary screen (AID 1090);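 also: basal condition with compound alone and no growth modifier present; test concentration not given here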; settings: S. pombe 972 growth, higher = more signal, called active from +8 up or from −8 down
[14] = budding yeast growth modifiers under rapamycin – strain BY4716, OD600, 96 h, primary screen (AID 1091); also: test concentration not given here; settings: S. cerevisiae BY4716 + rapamycin, higher = more signal, called active from +8 up or from −8 down
[15] = target: Torsin-1A-interacting protein 2 (Homo sapiens) (UniProt Q8NFQ8); assay: small molecules binding lysate-expressed LULL1 – cell lysate, human LULL1 lysate, 635/667 nm fluorescence, primary screen (AID 1092); settings: small-molecule microarray, hLULL1 lysate binding, 635 nm fluorescence; higher = more signal;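 also: probe is lysate of COS7 cells overexpressing human LULL1; score merges per-feature 667 nm fluorescence with signal-to-noise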
Sequence of Torsin-1A-interacting protein 2 (Homo sapiens) (Q8NFQ8 whole entry, looked up): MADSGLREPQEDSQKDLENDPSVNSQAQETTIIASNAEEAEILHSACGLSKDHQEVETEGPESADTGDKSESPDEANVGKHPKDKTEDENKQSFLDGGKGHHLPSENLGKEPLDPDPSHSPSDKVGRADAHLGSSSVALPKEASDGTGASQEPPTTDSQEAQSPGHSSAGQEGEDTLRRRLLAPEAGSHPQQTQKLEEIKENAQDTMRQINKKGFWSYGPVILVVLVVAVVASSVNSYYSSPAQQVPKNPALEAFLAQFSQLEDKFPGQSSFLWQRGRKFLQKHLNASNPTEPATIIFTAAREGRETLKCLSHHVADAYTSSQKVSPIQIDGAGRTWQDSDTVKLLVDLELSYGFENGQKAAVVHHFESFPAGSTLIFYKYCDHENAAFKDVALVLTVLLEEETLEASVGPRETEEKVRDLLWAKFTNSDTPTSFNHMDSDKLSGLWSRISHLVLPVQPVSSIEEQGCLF

[16] = optical density change of DRC41 E. coli – strain DRC41, OD650, 24 h, E. coli filamentation project, primary screen (AID 1093);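 also: MC1000 strain lacking acrAB efflux and sulA so SOS filamentation is blocked; test concentration not given here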; settings: E. coli DRC41 growth, higher = more signal, called active from +8 up or from −8 down
[17] = probe aLefty2 binding to arrayed compounds – biochemical, biotinylated probe, 635/667 nm fluorescence, primary screen (AID 1094); settings: small-molecule microarray, higher = more signal;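 also: score merges spot fluorescence near 667 nm with spot signal-to-noise ratio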
[18] = system: Noggin (protein binding on small-molecule microarray); assay: small molecules binding Noggin protein – biochemical, 635/667 nm fluorescence, primary screen (AID 1095); settings: 635 nm fluorescence, higher = more signal;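 also: score merges 667 nm feature fluorescence with signal to noise over triplicate slides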
[19] = target: Neurogenic locus notch homolog protein 3 (Homo sapiens) (UniProt Q9UM47); assay: small molecules binding NOTCH3 protein – biochemical, 635/667 nm fluorescence, primary screen (AID 1096); settings: small-molecule microarray, 635 nm fluorescence, higher = more signal
Sequence of Neurogenic locus notch homolog protein 3 (Homo sapiens) (Q9UM47 whole entry, looked up): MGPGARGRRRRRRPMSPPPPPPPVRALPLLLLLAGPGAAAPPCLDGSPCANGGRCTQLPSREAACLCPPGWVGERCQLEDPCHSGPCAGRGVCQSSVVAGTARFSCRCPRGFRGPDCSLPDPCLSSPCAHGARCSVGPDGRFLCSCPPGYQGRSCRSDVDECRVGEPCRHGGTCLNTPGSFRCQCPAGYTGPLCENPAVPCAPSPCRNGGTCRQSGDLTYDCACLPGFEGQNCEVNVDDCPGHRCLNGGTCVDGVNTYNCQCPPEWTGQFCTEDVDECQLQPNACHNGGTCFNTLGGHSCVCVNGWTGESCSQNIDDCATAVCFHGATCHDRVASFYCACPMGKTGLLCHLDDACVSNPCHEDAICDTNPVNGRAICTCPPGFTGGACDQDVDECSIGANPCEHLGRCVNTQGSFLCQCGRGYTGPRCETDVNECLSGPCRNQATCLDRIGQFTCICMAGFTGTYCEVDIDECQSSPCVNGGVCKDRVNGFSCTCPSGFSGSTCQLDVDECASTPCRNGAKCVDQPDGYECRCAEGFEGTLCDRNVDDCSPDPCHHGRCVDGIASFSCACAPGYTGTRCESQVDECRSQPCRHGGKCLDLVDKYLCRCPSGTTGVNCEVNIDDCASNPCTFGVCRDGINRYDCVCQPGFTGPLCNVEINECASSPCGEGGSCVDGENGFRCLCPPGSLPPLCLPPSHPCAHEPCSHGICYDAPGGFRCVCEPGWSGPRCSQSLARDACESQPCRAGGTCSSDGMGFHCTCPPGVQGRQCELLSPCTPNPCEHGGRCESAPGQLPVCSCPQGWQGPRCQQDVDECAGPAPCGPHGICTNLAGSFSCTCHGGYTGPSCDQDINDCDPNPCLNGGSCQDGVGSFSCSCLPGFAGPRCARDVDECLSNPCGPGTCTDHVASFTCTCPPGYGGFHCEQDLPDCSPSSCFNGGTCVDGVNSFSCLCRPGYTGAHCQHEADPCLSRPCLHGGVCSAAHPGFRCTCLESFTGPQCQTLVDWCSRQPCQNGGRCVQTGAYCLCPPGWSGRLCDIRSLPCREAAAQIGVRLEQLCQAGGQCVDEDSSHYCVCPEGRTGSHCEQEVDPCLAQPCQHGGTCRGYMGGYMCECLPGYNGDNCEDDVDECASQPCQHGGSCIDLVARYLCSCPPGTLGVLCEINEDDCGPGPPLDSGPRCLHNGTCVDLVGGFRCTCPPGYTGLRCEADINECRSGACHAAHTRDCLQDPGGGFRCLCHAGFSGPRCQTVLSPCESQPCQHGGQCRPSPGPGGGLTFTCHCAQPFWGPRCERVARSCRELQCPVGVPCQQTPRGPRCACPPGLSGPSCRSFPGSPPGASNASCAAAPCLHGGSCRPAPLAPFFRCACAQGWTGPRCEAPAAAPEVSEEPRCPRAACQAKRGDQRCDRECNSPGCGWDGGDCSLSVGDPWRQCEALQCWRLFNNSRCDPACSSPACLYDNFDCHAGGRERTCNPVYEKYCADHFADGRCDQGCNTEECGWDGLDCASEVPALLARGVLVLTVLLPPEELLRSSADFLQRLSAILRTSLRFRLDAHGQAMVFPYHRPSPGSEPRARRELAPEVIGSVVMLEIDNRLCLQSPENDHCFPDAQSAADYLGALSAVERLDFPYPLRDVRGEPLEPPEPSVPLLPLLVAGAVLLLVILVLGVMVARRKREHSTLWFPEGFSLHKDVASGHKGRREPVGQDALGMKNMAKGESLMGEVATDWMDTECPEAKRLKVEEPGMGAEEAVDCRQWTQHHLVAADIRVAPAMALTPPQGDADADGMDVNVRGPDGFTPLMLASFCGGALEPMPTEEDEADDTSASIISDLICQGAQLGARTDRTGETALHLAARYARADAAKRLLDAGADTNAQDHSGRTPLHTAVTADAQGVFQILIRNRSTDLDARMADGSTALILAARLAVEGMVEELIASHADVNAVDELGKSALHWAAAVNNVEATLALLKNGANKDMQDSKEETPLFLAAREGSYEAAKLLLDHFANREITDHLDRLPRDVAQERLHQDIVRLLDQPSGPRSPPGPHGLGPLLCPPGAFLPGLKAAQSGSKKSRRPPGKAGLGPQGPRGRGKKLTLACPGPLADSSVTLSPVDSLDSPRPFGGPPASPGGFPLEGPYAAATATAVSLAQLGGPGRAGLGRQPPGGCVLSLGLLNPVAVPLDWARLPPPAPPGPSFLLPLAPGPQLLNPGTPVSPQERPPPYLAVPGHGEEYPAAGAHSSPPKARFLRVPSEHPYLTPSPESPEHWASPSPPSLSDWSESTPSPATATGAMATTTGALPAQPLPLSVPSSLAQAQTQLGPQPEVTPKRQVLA

[20] = probe aEGFR binding to arrayed compounds – biochemical, biotinylated probe, 635/667 nm fluorescence, primary screen (AID 1097); settings: small-molecule microarray, higher = more signal;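 also: probe is a biotinylated anti-EGFR antibody binding compounds printed on slides; score combines fluorescence near 667 nm and signal to noise of each spot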

SMILES	composite z-score [1]	composite z-score [2]	composite z-score [3]	composite z-score [4]	composite z-score [5]	composite z-score [6]	composite z-score [7]	z-score [8]	composite z-score [9]	composite z-score [10]	composite z-score [11]	z-score [12]	z-score [13]	z-score [14]	composite z-score [15]	z-score [16]	composite z-score [17]	composite z-score [18]	composite z-score [19]	composite z-score [20]
COc1ccc([Si](C)(C)[C@H]2[C@H](CCn3cc(CCO)nn3)O[C@@]3(C(=O)N(Cc4ccc(N5C(=O)c6cccc7cccc5c67)cc4)c4ccccc43)[C@@H]2C)cc1	-0.619	0.355	-0.0583	0.53	0.611	1.16	1.1	-4.65 (inactive)	0.372	0.0695	1.55	-0.246 (inactive)	0.983 (inactive)	6.07 (inactive)	1.86	2.76 (inactive)	-0.0895	1.41	1.09	-0.0371
COC(=O)[C@@]1(Cc2ccccc2)[C@H]2c3cc(C(=O)N4CCCC4)[nH]c3C[C@H]2CN1C(=O)c1ccccc1	0.718	0.065	0.134	-0.0267	1.13	1.29	0.664	0.535 (inactive)	0.623	-0.133	-1.74	-0.202 (inactive)	1.02 (inactive)	0.0237 (inactive)	3.51	-0.156 (inactive)	0.134	-0.463	-0.0434	-0.122
C=CC[C@]12N=C(c3ccc(OCCCO)cc3)O[C@H]1c1ccccc1N(C)C2=O	1.21	0.541	0.0563	0.21	0.0523	1.3	1.22	-1.14 (inactive)	0.896	0.214	1.57	-0.167 (inactive)	-4.1 (inactive)	0.532 (inactive)	2.78	-0.479 (inactive)	0.28	0.798	0.725	0.0488
CCCCC(CC)C(O)C1C=CC2C(=O)N(c3ccccc3)C(=O)C2N1Nc1ccc([N+](=O)[O-])cc1 (stereo not given)	-0.294	0.153	0.141	0.848	1.73	1.88	1.26	-1.62 (inactive)	1.1	-0.234	1.55	-0.777 (inactive)	-0.126 (inactive)	1.44 (inactive)	3.65	-0.191 (inactive)	0.0958	0.547	1.03	0.11
COc1ccc([Si](C)(C)[C@H]2[C@H](CC(=O)N3Cc4ccccc4C[C@H]3CO)O[C@@]3(C(=O)N(Cc4cccc(N5CCCCC5=O)c4)c4ccccc43)[C@@H]2C)cc1	0.0111	0.576	0.085	0.36	0.246	0.175	1.2	-2.09 (inactive)	0.342	0.0274	1.29	-2.19 (inactive)	0.522 (inactive)	0.925 (inactive)	1.79	-0.0352 (inactive)	0.02	1.02	1.09	-0.0471
CCCc1cccc(=O)o1	-0.218	-0.001	-0.112	0.191	0.168	0.785	1.24	0.273 (inactive)	-0.278	0.155	0.804	-0.91 (inactive)	0.641 (inactive)	-0.467 (inactive)	1.17	-0.454 (inactive)	-0.0475	0.614	0.363	0.0276
CC(C)C(=C=CC[C@@H](O)c1ccccc1OCCO)C[C@@H](O)COCc1ccccc1	-0.248	0.399	-0.072	0.729	0.429	1.13	0.865	-3.84 (inactive)	0.592	-0.199	1.29	-19.2 (active)	-20.5 (active)	-3.68 (inactive)	1.16	1.44 (inactive)	-0.139	1.24	0.388	0.001
CC(C)(C)OC(=O)CC[C@]1(C(=O)NCCN2CCOCC2)N=C(c2ccc(OCCCO)cc2)O[C@H]1c1ccccc1N=[N+]=[N-]	0.85	1.55	0.105	0.606	0.1	1.72	1.39	4.57 (inactive)	0.778	0.913	1.49	-0.417 (inactive)	-0.437 (inactive)	-0.535 (inactive)	3.38	0.102 (inactive)	0.373	-0.238	0.412	0.0988
COc1ccccc1CN1C(=O)c2ccccc2[C@@H](C(=O)NC(C)C)[C@@H]1c1ccc(CO)cc1	-0.0001	-0.487	0.0451	0.761	1.53	1.13	1.31	-1.41 (inactive)	0.676	0.281	1.51	-0.309 (inactive)	-0.0831 (inactive)	-0.352 (inactive)	2.36	1.02 (inactive)	0.12	0.885	1.09	0.14
NC(N)=NCc1cn(CCc2c[nH]c3ccccc23)nn1	-0.711	0.348	-0.121	0.536	0.348	0.499	0.992	0.512 (inactive)	0.225	0.132	0.974	-0.289 (inactive)	-0.002 (inactive)	-1.38 (inactive)	1.01	-0.979 (inactive)	-0.166	1.36	0.646	0.128
COc1cc2c(cc1OC)CN(C(=O)[C@@H]1[C@H]3C(=O)O[C@H](c4ccccc4)[C@H](c4ccccc4)N3[C@H](c3ccccc3OCCO)[C@@]13C(=O)Nc1ccc(C#CC4(O)CCCCCC4)cc13)CC2	-0.0079	0.955	-0.0573	0.201	0.463	0.935	1.2	-0.066 (inactive)	-0.0613	-0.123	1.54	2.74 (inactive)	0.563 (inactive)	5.14 (inactive)	2.09	2.26 (inactive)	0	0.56	0.896	-0.0357
O=C1OCC=C[C@H]2OC34C=CCN(Cn5nnc6ccccc65)C(=O)[C@H]3N(CCCCCCO)C(=O)[C@@H]4[C@@H]12 (stereo not given in full)	0.492	-0.334	-0.163	-0.54	-0.522	1.91	1.52	0.215 (inactive)	-0.116	-0.201	-0.184	-1.47 (inactive)	-1.19 (inactive)	-0.66 (inactive)	1.29	-0.218 (inactive)	-0.0356	-1.04	-0.0986	-0.195
COCCOC(=O)N1C(=O)[C@@]2(c3cc(C#CCC(C(=O)OC)C(=O)OC)ccc31)[C@H](c1ccc(OCCO)cc1)N1[C@H](c3ccccc3)[C@H](c3ccccc3)OC(=O)[C@H]1[C@@H]2C(=O)N1CCN(c2ncccn2)CC1	-0.372	1.32	-0.0431	0.905	1.25	1.64	1.14	0.977 (inactive)	0.789	0.142	1.45	1.07 (inactive)	0.934 (inactive)	6.44 (inactive)	3.17	1.75 (inactive)	0.0112	1.17	1.07	0.0397
COc1ccc(C(O)C2C=CC3C(=O)N(Cc4ccccc4)C(=O)C3N2n2cnnc2)c2ccccc12 (stereo not given)	0.487	1.07	-0.0876	-0.522	-0.782	1.81	1.32	0.422 (inactive)	0.623	-0.162	1.17	-0.346 (inactive)	0.0768 (inactive)	-0.282 (inactive)	2.81	-0.671 (inactive)	-0.238	-0.641	0.556	-0.175
CCOC(=O)C1=C[C@@H](c2ccccc2)N(S(=O)(=O)c2ccc(C)cc2)[C@H]1c1cccc(Cl)c1	0.266	1.81	0.085	0.885	1.58	1.34	0.991	-2.98 (inactive)	1.02	-0.0919	1.57	0.962 (inactive)	1.71 (inactive)	2.24 (inactive)	2.67	-0.913 (inactive)	0.268	0.688	1.07	0.143
COCCOC(=O)N1C(=O)[C@@]2(c3cc(C#Cc4ccc(OC)cc4)ccc31)[C@H](C(=O)N1CCN(c3ncccn3)CC1)[C@H]1C(=O)O[C@H](c3ccccc3)[C@H](c3ccccc3)N1[C@@H]2c1ccccc1OCCO	-0.0234	0.0841	-0.124	0.475	0.711	0.0925	1.02	-0.425 (inactive)	0.0402	-0.0994	1.45	3.33 (inactive)	2.27 (inactive)	7.9 (inactive)	2.17	-0.332 (inactive)	-0.0917	0.735	0.605	-0.0382
NCCCCCCNC(=O)[C@@H]1C[C@@H]2C(=O)N3CCC[C@H]3C(=O)N2[C@@H]1c1ccc(O)cc1	0.327	-0.055	-0.0006	0.0841	0.337	1.9	1.18	0.15 (inactive)	1.1	0.154	1.25	-0.723 (inactive)	-1.22 (inactive)	-0.476 (inactive)	2.02	-1.03 (inactive)	-0.0912	1.58	0.494	-0.0568
COc1cc2c(cc1OC)CN(C(=O)[C@H]1[C@@H]3C(=O)O[C@@H](c4ccccc4)[C@@H](c4ccccc4)N3[C@@H](c3ccc(OCCO)cc3)[C@]13C(=O)Nc1ccc(C#CCCO)cc13)CC2	-0.0463	0.853	0.0746	0.844	1.43	1.39	0.874	-0.0164 (inactive)	0.707	0.305	1.54	2.48 (inactive)	1.55 (inactive)	5.29 (inactive)	2.87	0.314 (inactive)	0.0448	1.14	1.06	-0.0069
COC(=O)[C@@]1(Cc2ccc(OC)cc2)[C@H]2c3cc(C(=O)N(C)C)n(Cc4ccccc4)c3C[C@H]2CN1C(=O)c1ccccc1	0.342	0.0293	-0.0066	0.0679	0.571	1.11	0.828	-1.53 (inactive)	1.06	-0.0597	-0.0018	0.0364 (inactive)	-0.55 (inactive)	-1.42 (inactive)	1.84	-0.869 (inactive)	0.0241	0.337	0.0263	-0.254
[N-]=[N+]=NCc1ccccc1C[C@@]1(C(=O)NCCN2CCOCC2)N=C(c2ccc(OCCCO)cc2)O[C@@H]1c1ccccc1N=[N+]=[N-]	0.646	1.99	0.075	0.879	0.777	0.684	1.16	-1.89 (inactive)	0.75	-0.0296	1.37	-1.22 (inactive)	-0.269 (inactive)	1.29 (inactive)	3.12	-0.704 (inactive)	0.09	0.622	0.842	-0.0738
